Experimental data: the supplement of paper PMC12067093, “Discovery and optimisation of a covalent ligand for TRIM25 and its application to targeted protein ubiquitination” (Chemical Science, 2025)
Targets with the largest changes are over-represented here; the source holds about 21,000 in all.

Compound: Cc1cc(ccc1-c1ccccc1)C(=O)N1CCCN(CC1)C(=O)CCl [compound 10]
Experiment: probe-labelled cysteine peptide fold change vs DMSO (competition) (log2 fold change); higher = less target engagement (more negative = stronger competition)
Conditions: THP-1, incubation time: 4 h
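Note: competitive profiling in live THP-1 cells: cysteine peptides tagged with an iodoacetamide desthiobiotin (IA-DTB) probe, intensity after compound treatment relative to DMSO-treated cells.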

Target	probe-labelled cysteine peptide fold change (10 µM)	probe-labelled cysteine peptide fold change (50 µM)
GFPT1_Q06210_264_VDSTTCLFPVEEK (UniProt Q06210)	-0.0167	0.203
GDAP2_Q9NXN4_148_TAAESSLYSCYR (UniProt Q9NXN4)	-0.0153	0.00868
GFM2_Q969S9_248_LLWNCNSNDGK (UniProt Q969S9)	-0.353	-0.937
FKBP3_Q00688_133_KGDVVHCWYTGTLQDGTVFDTNIQTSAK (UniProt Q00688)	0.106	-0.0529
GOLGA2_Q08379_984_ERPGLGSNPCIPFFYR (UniProt Q08379)	-0.149	-0.0471
GATD1_Q8NB37_94_YHALLIPSCPGALTDLASSGSLAR (UniProt Q8NB37)	0.0159	-0.00276
FOS_P01100_204_EKLEFILAAHRPACK (UniProt P01100)	0.0955	1.53
FLAD1_Q8NFF5_338_LTLDSEEEGPLEECLAYLTAR (UniProt Q8NFF5)	-0.0485	0.177
GSPT1_P15170_464_TAGTICLETFK (UniProt P15170)	0.00954	0.0941
GTF2I_P78347_475_MVDQLFCK (UniProt P78347)	-0.213	0.51
HINT3_Q9NQE9_66+73_QDPGTELLHCENEDLICFK (UniProt Q9NQE9)	-0.386	-0.532
GSDMD_P57764_38_RVVQELDHGGEFIPVTSLQSSTGFQPYCLVVR (UniProt P57764)	0.275	-0.375
GPAA1_O43292_266_GGLLCTLQGK (UniProt O43292)	-0.168	-0.0244
FKBP8_Q14318_274_CLNNLAASQLK (UniProt Q14318)	0.0653	-0.0462
HDAC10_Q969S8_23_LLWDDPECEIERPER (UniProt Q969S8)	-0.294	-0.208
GTF3C5_Q9Y5Q8_75_DPYCHPVCANR (UniProt Q9Y5Q8)	0.121	0.621
GEMIN5_Q8TEQ6_1421_NEPEVEAEQPLCSSQSQCK (UniProt Q8TEQ6)	0.068	-0.124
FTSJ3_Q8IY81_293_VCCQDIR (UniProt Q8IY81)	0.217	-0.481
HAUS2_Q9NVX0_89_CHTLQSMNNHLEAVLK (UniProt Q9NVX0)	0.0751	-0.239
GLRX_P35754_26_VVVFIKPTCPYCR (UniProt P35754)	-1.05	-3.44
GEMIN5_Q8TEQ6_82_VSGFTFSHHPGQYNLCATSSDDGTVK (UniProt Q8TEQ6)	0.193	0.148

Target	probe-labelled cysteine peptide fold change (10 µM)	probe-labelled cysteine peptide fold change (50 µM)
GNAI2_P04899_326_EIYTHFTCATDTK (UniProt P04899)	0.0663	-0.0637
GPD1L_Q8N335_216_NIVAVGAGFCDGLR (UniProt Q8N335)	-0.0284	0.115
HBS1L_Q9Y450_84_LYSCLDHMR (UniProt Q9Y450)	0.0793	-0.0662
GTF3C4_Q9UKN8_376_CVPLYHPYQK (UniProt Q9UKN8)	0.0788	0.144
GRN_P28799_178_CITPTGTHPLAK (UniProt P28799)	-0.279	-0.341
FHOD1_Q9Y613_43_APTCSLDGALPLGAQIPAVHR (UniProt Q9Y613)	-0.105	0.425
FSCN1_Q16658_226_VAFRDCEGR (UniProt Q16658)	-0.244	-0.563
GATM_P50440_50_NSCAADDK (UniProt P50440)	-0.478	-1.27
HDDC3_Q8N4P3_133_CTPEGWSEHR (UniProt Q8N4P3)	0.13	-0.00995
GATD3B_A0A0B4J2D5_177_EFHQAGKPIGLCCIAPVLAAK<|>GATD3A_P0DPI2_177_EFHQAGKPIGLCCIAPVLAAK (UniProt P0DPI2)	-0.563	-1.98
GLA_P06280_56_FMCNLDCQEEPDSCISEK (UniProt P06280)	0.07	-0.0872
HDHD5_Q9BXW7_392_DLCFSPGLMEASHVVNDVNEAVQLVFRK (UniProt Q9BXW7)	-0.183	-1.22
GOLGA3_Q08378_769_LGELQGEAASREDTICLLQNEK (UniProt Q08378)	-0.084	-0.193
GTF3A_Q92664_191_AHEGYVCQK (UniProt Q92664)	0.112	-0.151
HERC2_O95714_1201_ERDDHEELAWPGIMESFFTGQNCR (UniProt O95714)	-0.0998	-0.244
HDAC4_P56524_777_LAVGCVVELVFK (UniProt P56524)	0.157	0.082
GATD3B_A0A0B4J2D5_176+177_EFHQAGKPIGLCCIAPVLAAK<|>GATD3A_P0DPI2_176+177_EFHQAGKPIGLCCIAPVLAAK (UniProt P0DPI2)	-1.14	-2.38
HELZ_P42694_101_AVLCCMQLK (UniProt P42694)	-0.198	-1.11
HELZ_P42694_100_AVLCCMQLK (UniProt P42694)	-0.406	-1.27
HERC2_O95714_1037_ISSCLDFEQHSR (UniProt O95714)	0.0441	0.321
HDAC8_Q9BY41_153_KDEASGFCYLNDAVLGILR (UniProt Q9BY41)	-0.0393	0.0564

Target	probe-labelled cysteine peptide fold change (10 µM)	probe-labelled cysteine peptide fold change (50 µM)
HAUS6_Q7Z4H7_662_VISDCECVPQK (UniProt Q7Z4H7)	0.0385	-0.547
GALNT7_Q86SF2_545_GFETAYCIDSMGK (UniProt Q86SF2)	-0.0613	0.095
GRHPR_Q9UBQ7_29_AADCEVEQWDSDEPIPAK (UniProt Q9UBQ7)	-0.563	-0.167
GNB1_P62873_148+149_ELAGHTGYLSCCR (UniProt P62873)	-0.185	-0.407
FYCO1_Q9BQS8_293_LTCLVAELQK (UniProt Q9BQS8)	0.0275	0.224
GSTP1_P09211_102_DQQEAALVDMVNDGVEDLRCK (UniProt P09211)	0.0332	1.08
GNL1_P36915_365_YKDGVVTIGCVGFPNVGK (UniProt P36915)	-0.0143	-0.869
FRMD8_Q9BZ67_206_LDSFLPAHLCK (UniProt Q9BZ67)	-0.0859	-0.347
GPC4_O75487_341_VFQGCGPPK (UniProt O75487)	-0.24	-0.0603
GIT1_Q9Y2X7_576_KGVSASAVPFTPSSPLLSCSQEGSR (UniProt Q9Y2X7)	-0.316	-0.788
HEATR5A_Q86XA9_1635_QIICAAQEHVK (UniProt Q86XA9)	0.0658	0.171
GFI1_Q99684_155_GAGLGLFCEPAPEPGHPAALYGPK (UniProt Q99684)	-0.225	1.62
GTPBP3_Q969Y2_188_QLDGELGHLCR (UniProt Q969Y2)	-0.0966	-0.00935
FGR_P09769_415_LIKDDEYNPCQGSK (UniProt P09769)	-0.148	-0.205
GLOD4_Q9HC38-2_41_VLRHEEFEEGCK (UniProt Q9HC38)	-0.835	-1.19
GCLM_P48507_35+46_CPSTHSEELHDCIQK (UniProt P48507)	-0.112	-0.843
HDHD3_Q9BSH5_109_DFSHPCTWQVLDGAEDTLR (UniProt Q9BSH5)	-0.47	-1.92
GABPA_Q06546_69_LQCSLDAHEICLQDIQLDPER (UniProt Q06546)	0.331	-0.0571
GPATCH1_Q9BRR8_485_AQLSPAAAAGHCSWNMALGGGTATLK (UniProt Q9BRR8)	-0.0776	-1.25
HCK_P08631_241_LSVPCMSSK (UniProt P08631)	-0.0986	0.102
HERC4_Q5GLZ8_58+60_HTVFVLDDGTVYTCGCNDLGQLGHEK (UniProt Q5GLZ8)	-0.0133	-1.05

Target	probe-labelled cysteine peptide fold change (10 µM)	probe-labelled cysteine peptide fold change (50 µM)
FLCN_Q8NFG4_215_VFEAEQFGCPQR (UniProt Q8NFG4)	-0.0204	-0.54
HLA-C_P04222_345+364_GGSCSQAASSNSAQGSDESLIACKA (UniProt P04222)	-0.638	-1.66
HDAC5_Q9UQL6_982_CFGHLTR (UniProt Q9UQL6)	0.138	-0.104
GPX1_P07203_78_GLVVLGFPCNQFGHQENAKNEEILNSLK (UniProt P07203)	-0.208	-1.3
GRHPR_Q9UBQ7_288_NCVILPHIGSATHR (UniProt Q9UBQ7)	0.293	0.0427
GTF2B_Q00403_34+37_AGDMICPECGLVVGDR (UniProt Q00403)	0.105	0.0895
GATM_P50440_131_KAVAEIEEMCNILK (UniProt P50440)	-0.0751	-0.22
HEATR3_Q7Z4Q2_57_ECACAGLAR (UniProt Q7Z4Q2)	-1.43	-4.94
HDAC10_Q969S8_508_LLCVALGQLDRPPDLAHDGR (UniProt Q969S8)	0.15	0.0528
HK3_P52790_840_AAQLCGAGVAAVVEK (UniProt P52790)	0.169	-0.0558
FHL2_Q14192_275_GFLTERDDILCPDCGK (UniProt Q14192)	0.0254	-0.163
HDAC6_Q9UBN7_539_PATEAELLTCHSAEYVGHLR (UniProt Q9UBN7)	-0.137	0.302
HINT1_P49773_38_CLAFHDISPQAPTHFLVIPK (UniProt P49773)	0.0727	0.0613
FHL1_Q13642_150_GEDFYCVTCHETK (UniProt Q13642)	0.107	-0.0472
GSK3B_P49841_335_LTPLEACAHSFFDELRDPNVK (UniProt P49841)	0.133	0.0393
HGS_O14964_212_VCEPCYEQLNR (UniProt O14964)	0.0236	-0.13
GNB1_P62873_294_LLLAGYDDFNCNVWDALK (UniProt P62873)	0.0699	0.17
GOLGA4_Q13439_1085_ILLFGCEK (UniProt Q13439)	-0.11	0.095
GBF1_Q92538_1707_IDCFLPHLRDELFK (UniProt Q92538)	-0.0239	-0.111
HK3_P52790_190_CSGVEGQDVVQLLR (UniProt P52790)	0.199	-0.106
